# Measured values taken from PubChem BioAssay AID1851 (National Center for Advancing Translational Sciences (NCATS), 2009).
# The whole screen tested about 16,000 compounds, of which about 5,100 (32%) were called active. Roughly 25% stayed inconclusive and do not appear here. The list shows a part of the results. Unmarked numbers belong to inactive results. The call rests on the fitted dose curve; in most records, active means well fitted curve in the direction sought with a large enough effect; inconclusive means small, poorly fitted or top-dose-only effect, or effect the other way; inactive means no such curve, though single readings can be large or run the other way.
# Target: Cytochrome P450 3A4 (Homo sapiens) (UniProt P08684)
# Assay: Cytochrome panel assay with activity outcomes
# Conditions: recombinant CYP, pro-luciferin dealkylation, luminescence, p450-cyp3a4; series mostly up to 57.1 µM
# On the % scale 0 is the no-effect control and ±100 the full control effect.
# Cytochrome P450 3A4 (Homo sapiens), sequence (P08684 whole entry, looked up): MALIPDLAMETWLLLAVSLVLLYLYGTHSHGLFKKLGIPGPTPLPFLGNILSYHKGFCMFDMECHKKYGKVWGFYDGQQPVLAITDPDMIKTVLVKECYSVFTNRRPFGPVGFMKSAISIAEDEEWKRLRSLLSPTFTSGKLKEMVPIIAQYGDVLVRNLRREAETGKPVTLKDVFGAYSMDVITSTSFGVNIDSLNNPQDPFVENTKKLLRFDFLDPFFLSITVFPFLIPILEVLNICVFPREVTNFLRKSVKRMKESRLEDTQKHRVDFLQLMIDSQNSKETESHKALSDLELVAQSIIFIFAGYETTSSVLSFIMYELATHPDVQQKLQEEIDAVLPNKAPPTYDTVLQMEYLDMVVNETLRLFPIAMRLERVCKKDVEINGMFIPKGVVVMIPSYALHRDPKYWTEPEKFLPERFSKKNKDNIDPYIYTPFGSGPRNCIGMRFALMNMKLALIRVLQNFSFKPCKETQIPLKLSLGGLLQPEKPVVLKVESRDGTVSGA
SMILES,"activity, negative = inhibition",AC50
Cc1ccc(NC(=O)C2(NC(=O)c3cccc(N4C(=O)CSC4c4ccccc4)c3)CCCCC2)cc1 (stereo unspecified),–,2.82 µM (active)
O=C1CCCC=C1[C@H](O)c1ccc([N+](=O)[O-])cc1,-12.2% [at 11.4 µM],–
CCC(Sc1ncccc1C(=O)O)C(=O)N1CCOCC1 (stereo unspecified),–,inactive
CSc1nnnc2ccccc12,-8.64% [at 11.4 µM],–
Cc1ccc(C)c(N/C(N)=N/c2nc(C)cc(C)n2)c1,–,inactive
CSc1nnc2c(n1)OC(C)N(C(=O)c1ccccc1)c1ccccc1-2 (stereo unspecified),–,inactive
Cc1oc(-c2ccccc2F)nc1CSCC(=O)NCc1ccc2c(c1)OCO2,–,1 µM (active)
COc1ccc2c(c1)c(CC(=O)N1CCOCC1)c(C)n2C(=O)c1ccc(Cl)cc1,–,5.01 µM (active)
COc1ccc(C(=O)CN(C(=O)c2ccc(Cl)cc2)N2C(=O)c3ccccc3C2=O)cc1,–,8.91 µM (active)
CCOC(=O)c1ccc(NC(=O)COc2ccccc2OC)cc1,–,31.6 µM (active)
Cc1ccc(N(C(=O)Cn2nnc(-c3ccc(F)cc3)n2)C(CC(C)C)C(=O)NCC2CCCO2)cc1 (stereo unspecified),–,14.1 µM (active)
CO/N=C\[C@@H](C)[C@H](OCc1ccccc1)C(C)C,12.5% [at 11.4 µM],–
N#CCCn1cc(/C=N/O)c(-c2ccc(Cl)cc2)n1,–,12.6 µM (active)
COc1ccc(C(=O)NC(=S)NC(C)C)cc1Br,–,inactive
CC(c1ccccc1C(O)c1ccccc1)N(C)C (stereo unspecified),–,inactive
C[C@@]1(C(NC(=O)Cc2ccc(C(F)(F)F)cc2)c2ccc(-c3ccccc3)cc2)C[C@H]1C1CCCCC1 (stereo partly specified),–,inactive
CC(C)NC[C@@H](O)c1ccc(O)c2ncccc12,-1.42% [at 11.4 µM],–
CCCc1cc(=O)oc2c(CN3CCOCC3)c(O)ccc12,1.81% [at 2.29 µM],–
O=C(Nc1nnc(SCc2c(Cl)cccc2Cl)s1)C1CCCO1 (stereo unspecified),–,12.6 µM (active)
CN(C)C[C@H]1CCC2=C(C1=O)C(c1ccc(Cl)c(Cl)c1)C1=C(CC[C@H](CN(C)C)C1=O)O2,–,0.398 µM (active)
CN1CCN(CCCBr)CC1,9.1% [at 11.4 µM],–
NC(=NCCC[C@H](N)C(=O)O)NO,–,inactive
CC(C)N(C(=O)CSc1nc2ccccc2n1-c1ccccc1)C(C)C,–,7.94 µM (active)
CCCCn1c(SC(C)C(N)=O)nc2cc(C(=O)OC)ccc2c1=O (stereo unspecified),–,inactive
Cc1noc(C)c1CS(=O)(=O)c1ccc(Br)cc1,–,15.8 µM (active)
CC(=O)c1cc2ccccc2oc1=O,–,inactive
